For 28 compounds, Inhibition results are on record in ChEMBL document CHEMBL1157539, “Thousands of chemical starting points for antimalarial lead identification” (Nature, 2010).

Structures are written as SMILES.

Common to all, as to format: functional
In experiment [1] the test system is Plasmodium falciparum. The experiment is described as follows: GSK_TCMDC: Inhibition of Plasmodium falciparum 3D7 in whole red blood cells, using parasite LDH activity as an index of growth. Test compounds present at 2uM.
The test system of experiment [2] is Plasmodium falciparum. Put plainly: GSK_TCMDC: Inhibition of Plasmodium falciparum Dd2 in whole red blood cells, using parasite LDH activity as an index of growth. Test compounds present at 2uM.
A further experiment concerns HepG2. The experiment is described as follows: GSK_TCMDC: Percent inhibition of human HepG2 cell line. Test compounds present at 10uM.

By Inhibition is commonly meant how much of the control response was suppressed. The low end stands for a response near the control, the high end for a response far below the control. With `O=C(NC1CCCCC1)C1CCCN(C(=O)c2ccc(O)c(-c3ccc(Cl)c(Cl)c3)c2)C1` (centres undefined), the Inhibition in the experiment with Plasmodium falciparum [1] came out at 89%; in the experiment with Plasmodium falciparum [2] it was 42%; in the experiment on HepG2, 22%.
Consider `COc1c(C2CCN(CCCCNC(=O)c3cc(-c4ccc(Cl)cc4)oc3C)CC2)ccc2c1CCCC2`, for which the Inhibition is listed as 97% in the experiment with Plasmodium falciparum [1], 27% in the experiment on Plasmodium falciparum [2] and 93% in the experiment with HepG2.
`CC(=O)c1ccc(-c2ccc(C(=O)NCCCCN3CCC(c4ccc5c(c4OCC(N)=O)CCCC5)CC3)cc2)s1`: the figures for the Inhibition in the experiment on Plasmodium falciparum [1], in the experiment with Plasmodium falciparum [2] and with HepG2 were 90%, 4% and 26%, respectively.
Consider `Fc1cccc(Nc2nc(NCCc3ccc(Cl)cc3)nc(Nc3cccc(F)c3)n2)c1`, for which the Inhibition is recorded as 93% in the experiment on Plasmodium falciparum [1], 30% in the experiment with Plasmodium falciparum [2] and 0% in the experiment on HepG2.
Turning to `COc1cc(Nc2nccc(N3CCC(NC(=O)Nc4cc(C)ccc4C)C3)n2)cc(OC)c1OC` (centres undefined), the Inhibition with Plasmodium falciparum [1] turned out to be 91%; in the experiment with Plasmodium falciparum [2], 52%; in the experiment with HepG2 it was 13%.
Take `O=C(NCc1ccc(Cl)cc1)c1ccc(C(=O)NCC2CCCN2CC2CCCCC2)cc1.O=C(O)C(F)(F)F` (centres undefined): the Inhibition with Plasmodium falciparum [1] was determined as 97%; with Plasmodium falciparum [2], 10%; in the experiment on HepG2, 21%.
`Cc1nc2c(=O)sc3ccccc3c2n1Cc1ccccc1`: the Inhibition was determined as 95% in the experiment with Plasmodium falciparum [1], 26% in the experiment on Plasmodium falciparum [2] and 0% in the experiment on HepG2.
The like results for `COC(=O)c1cccc(CNCc2ccc(-c3ccc(-c4nc5ccccc5[nH]4)s3)cc2)c1.O=C(O)C(F)(F)F` were, in that order, 100%, 79% and 20%.
With `COc1ccccc1CCNc1nc(C)cc(NCCC(=O)NCCOc2ccccc2)n1.O=C(O)C(F)(F)F`, the Inhibition with Plasmodium falciparum [1] came to 85%; in the experiment with Plasmodium falciparum [2], 14%; in the experiment with HepG2, 11%.
For `Cc1ccccc1-c1nc2c(CN3CCC(O)(c4ccccc4)CC3)c(O)ccc2[nH]1`, in that order: 92%, 61% and 27%.
For `CC(Oc1ccc(Cl)cc1)C(=O)Nc1cc(C(F)(F)F)ccc1-n1cncn1` (centres undefined), in that order: 99%, 98% and 0%.
In the case of `COc1cc(C(=O)Nc2ccc(-c3nc4ccccc4[nH]3)cc2)cc(OC)c1OC`, the Inhibition was determined as 99% in the experiment with Plasmodium falciparum [1], 33% in the experiment on Plasmodium falciparum [2] and 13% in the experiment with HepG2.
For `Oc1c(Br)cc2oc3c(c2c1CNCc1ccccc1)CCCC3`, the values for the Inhibition with Plasmodium falciparum [1], in the experiment with Plasmodium falciparum [2] and with HepG2 were 99%, 74% and 0%, respectively.
The like results for `COCCSc1nc2scc(C)c2c(=O)n1Cc1cccc(OC)c1` were, in that order, 92%, 33% and 0%.
The like results for `COc1ccc2nc3cc(Cl)ccc3c(NCCCCNc3c4ccc(Cl)cc4nc4ccc(OC)cc34)c2c1` were, in that order, 99%, 99% and 20%.
For `CCC[C@@H]([C@@H](CC(C)C)C(=O)N[C@@H](CCCCNC(=O)OCc1ccccc1)C(=O)Nc1ncccn1)N(O)C=O`, in that order: 100%, 98% and 3%.
As to `CCN(CC)CCCC(C)Nc1ccnc2[nH]c3ccccc3c12` (centres undefined), the figures for the Inhibition in the experiment with Plasmodium falciparum [1], with Plasmodium falciparum [2] and with HepG2 were 82%, 38% and 0%, respectively.
Regarding `COCc1cc(C)nc2sc(C(=O)Nc3cc(C(C)(C)C)ccc3O)c(N)c12`, the Inhibition with Plasmodium falciparum [1] is 85%; in the experiment on Plasmodium falciparum [2] it was 57%; in the experiment on HepG2 it was 0%.
The like results for `O=C(c1cc(C(=O)Nc2ccccc2F)c(=O)n(-c2ccccc2F)c1)c1cc(Cl)ccc1O` were, in that order, 98%, 80% and 2%.
The like results for `O=C(Nc1nc2cc(S(=O)(=O)NCCCN3CCOCC3)ccc2n1CCCn1ccnc1)c1ccc(Cl)cc1.O=C(O)C(F)(F)F` were, in that order, 95%, 0% and 0%.
The like results for `Cc1cc(OCC2CCCO2)c2cc(NC(=O)C(=O)Nc3ccc4nc(C)cc(OCC5CCCO5)c4c3)ccc2n1` (centres undefined) were, in that order, 96%, 32% and 7%.
With `Fc1ccc2[nH]c(-c3cccc(-c4cccc(CNCCc5ccncc5)c4)c3)nc2c1.O=C(O)C(F)(F)F`, the values for the Inhibition with Plasmodium falciparum [1], in the experiment on Plasmodium falciparum [2] and with HepG2 were 100%, 88% and 22%, respectively.
The like results for `CCCCCCCC1=NN2C(=N)C(=Cc3cc(Br)c(OCc4ccc(F)cc4)c(OCC)c3)C(=O)N=C2S1` were, in that order, 95%, 0% and 4%.
For `COc1cccc(-c2nn(C)c3sc(C(=O)NCCN(C)Cc4ccccc4)cc23)c1`, the Inhibition turned out to be 92% with Plasmodium falciparum [1], 26% with Plasmodium falciparum [2] and 21% in the experiment with HepG2.
The like results for `NC(=O)c1ccc(NCC(=O)Nc2cccc(-c3cccc(-c4nc5cc(F)ccc5[nH]4)c3)c2)cc1` were, in that order, 97%, 32% and 15%.
In the case of `CCN(CC)CCCC(C)Nc1ccnc2ccc(-c3ccccc3)cc12` (centres undefined), the Inhibition worked out at 98% in the experiment on Plasmodium falciparum [1], 21% with Plasmodium falciparum [2] and 0% in the experiment on HepG2.
For `CC(=O)Nc1cccc(C(=O)Nc2cccc(-c3cccc(-c4nc5cc(F)ccc5[nH]4)c3)c2)c1`, in that order: 100%, 44% and 51%.
The like results for `Cn1nc(-c2ccc(NC(=O)Nc3cc(C(F)(F)F)ccc3F)cc2)c2cnc(NCCCCN3CCCC3)nc21.O=C(O)C(F)(F)F` were, in that order, 98%, 74% and 88%.
